Measurements from PubChem BioAssay (NCATS).
Several values for one entry are separate records, joined by “and”; a condition that tells them apart may be missing. Equal values may be shown once. Records with an inconclusive call do not appear. A number with no mark means an inactive call. Activity calls are given as the source filed them. Calls follow the shape of the dose curve; as a rule, active = well fitted cell-killing curve with a large enough effect; inconclusive = small, poorly fitted or top-dose-only effect, or effect the other way; inactive = no such curve, though single readings can be large or run the other way.

Experiment: Viability qHTS for spleen associated tyrosine kinase inhibitor (SYKi) drug resistant MV4-11 cells (AID 1963824); also: nearly all actives have a fitted effect of over 35% in size
Details: SYKi-resistant MV4-11 viability, CellTiter-Glo, 72 h; series mostly up to 45 µM; viability, % of control: at the top concentration
In short: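 SYK inhibitor-resistant MV4-11 AML cells, 500 per well, added to predispensed compounds and incubated 72 hr at 37 C, 5% CO2. Viability measured by CellTiter-Glo luminescence after 10 min at room temperature.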
Potency is read from the fitted curve at half-maximal effect.

| SMILES | Potency | viability, % of control |
| --- | --- | --- |
| COc1cc(NC(=O)c2cccc(-n3cc(NC(=O)Nc4cccc(C)c4)cn3)c2)cc(OC)c1OC | 9.2 µM (active) | – |
| CNC(=O)c1ccccc1Sc1ccc2c(/C=C/c3ccccn3)n[nH]c2c1 | 8.41 µM (active) and 1.3 µM (active) and 3.32 µM (active) | – |
| CC1=C(c2ccc(NC(=O)c3c(F)cccc3F)cc2)CN(c2nccs2)CC1 | 2.59 µM (active) | – |
| N#C/C(=C(\N)Sc1ccc(N)cc1)c1ccccc1C(F)(F)F | 7.31 µM (active) | – |
| CC(C)c1ccc(NC(=O)C(c2ccccc2)N(C)C(=O)Cc2c[nH]c3ccccc23)cc1 (stereo not given) | 18.4 µM (active) | – |
| CCC(C)/C=C(C)/C=C/C(=O)C1CCC(O)C(C)(O)C1=O (stereo not given) | 13 µM (active) | – |
| CC(C)C[C@H](NC(=O)CNC(=O)OCc1ccccc1)C(=O)N[C@@H](Cc1ccccc1)C(=O)CCl | 8.2 µM (active) | – |
| C/C=C(\C)C(=O)OC1C[C@@]2(COC(C)=O)O[C@H]2/C=C\[C@@]2(C)O[C@@H]2[C@H]2OC(=O)C(COC(C)=O)=C12 (stereo not given in full) | 4.47 µM (active) | – |
| CC(=O)OC[C@]12[C@H](OC(C)=O)C(=O)[C@@H]3[C@@H](OC(C)=O)[C@@]14O[C@@]3(C)COC(=O)c1cccnc1[C@@H](C)[C@H](C)C(=O)O[C@@H]([C@H](OC(C)=O)[C@@H]2OC(C)=O)[C@]4(C)O | – | 93.7% [at 17.3 µM] |
| CNc1cc(OC)c(C(=O)N[C@@H]2CCN(Cc3ccccc3)[C@@H]2C)cc1Cl | 14.6 µM (active) | – |
| C=C1CC2C(C)(CCC(=O)O)C(C(C)(C)O)CCC2(C)C2C(=O)OC(C)(C(=O)OC)C(=O)C12C (stereo not given) | – | 77.9% [at 17.3 µM] |
| COc1cc2c(NC3CCN(C)CC3)nc(N3CCCN(C)CC3)nc2cc1OCCCN(C)C | 18.6 µM (active) | – |
| COc1cc2ncnc(Nc3ccc(O)cc3)c2cc1OC | 7.31 µM (active) | – |
| CN1CCC(NC(=O)c2cc(-c3c(O)cc(O)cc3Oc3ccc([N+](=O)[O-])cc3)on2)CC1 | 0.103 µM (active) | – |
| COC(=O)C1=CO[C@@H](O[C@@H]2O[C@H](CO)[C@@H](O)[C@H](O)[C@H]2O)/C(=C\CO)[C@@H]1CC(=O)OCCc1ccc(O)cc1 | – | 102% [at 17.3 µM] |
| CC[C@@H]1[C@H]2CCCCN3C(=O)C[C@H]([C@@H]4[C@H]1OC(=O)[C@H]4C)[C@@H]23 | – | 77.3% |
| C=CC(C)(C)C1(CC2NC(=O)C3CCCN3C2=O)C(=O)Nc2cc3c(cc21)C=CC(C)(C)O3 (stereo not given) | 1.12 µM (active) | – |
| CC(=O)NC(C(=O)O[C@H]1CCC(C)(C)[C@@H]2CC=C3C(=O)OCC3(O)[C@@]12C)C(C)C (stereo not given in full) | 3.6 µM (active) | – |
| CC1CCC2C(C)(C)C(O)CCC2(C)C12Cc1c(O)cc3c(c1O2)CN=C3N (stereo not given) | – | 71.5% |
| COC(=O)C[C@H]1C(C)(C)[C@H](OC(=O)c2ccccc2)C2CC3=C4CC(=O)O[C@@H](c5ccoc5)[C@]4(C)CCC3[C@@]1(C)C2=O (stereo not given in full) | 10 µM (active) | – |

| SMILES | Potency | viability, % of control |
| --- | --- | --- |
| C=C(COC(=O)C(C)C)C1Oc2cc(C(C)=O)ccc2C1OC(=O)C(C)C (stereo not given) | – | 81.7% |
| CCOC(=O)CCN(C(=O)c1ccc2c(c1)nc(CNc1ccc(C(=N)N)cc1)n2C)c1ccccn1 | – | 91% |
| COC(O)(CC(C)C)C1Oc2cc(C)[nH]c(=O)c2O1 (stereo not given) | – | 70% |
| COC1=CC(=O)O[C@@H](CCc2ccccc2)[C@@H]1O | – | 105% |
| Cc1cc(C(=O)Nc2cc(Oc3ccc4nc(NC(=O)C5CC5)cn4n3)ccc2C)n(C)n1 | 14.8 µM (active) | – |
| CC1=CC(=O)CC(C)(CO[C@@H]2O[C@H](CO)[C@@H](O)[C@H](O)[C@H]2O)C1(O)/C=C/C(C)=C/C(=O)O (stereo not given in full) | – | 83% [at 17.3 µM] |
| CC1(CO)CC(O)[C@]2(C(=O)O)CCC34CC3(C=CC3[C@]5(C)C(CC[C@]34C)C(C)(CO)[C@@H](O)[C@H](O)[C@@H]5O)C2C1 (stereo not given in full) | 11.2 µM (active) | – |
| CCCOc1ccc(-c2nc(OC)c3ccccc3n2)cc1 | – | 85.6% |
| Cc1ccc(F)cc1S(=O)(=O)N[C@@H]1CCN(Cc2ccc(OC(C)C)cc2)C1 | 18.4 µM (active) | – |
| O=C(NCc1ccccc1)[C@H](Cc1ccccc1)NC(=O)[C@H]1O[C@@H]1C(=O)NCCc1ccc(O)cc1 | 13.2 µM (active) | – |
| NC(=O)N1CCC(CC(=O)N2CCC(C3c4ncc(Br)cc4CCc4cc(Cl)cc(Br)c43)CC2)CC1 (stereo not given) | 2.06 µM (active) | – |
| Cc1cccc(N(C)C(=S)Oc2ccc3c(c2)CCC3)c1 | 18.4 µM (active) | – |
| CC(=O)O[C@@H]1[C@@H](OC(=O)/C=C/c2ccccc2)[C@H](C)O[C@@H](O[C@H]2[C@@H]3C=CO[C@@H](O[C@@H]4O[C@H](CO)[C@@H](O)[C@H](O)[C@H]4O)[C@@H]3[C@@]3(CO)O[C@@H]23)[C@@H]1OC(C)=O | – | 96% [at 17.3 µM] |
| C=CC(C)(CCC=C(C)C)O[C@@H]1O[C@H](CO)[C@@H](O)[C@H](O)[C@H]1O (stereo not given in full) | – | 78.6% |
| CN(C(=O)CNC(=O)/C=C/c1cccc(Cl)c1)C1CCS(=O)(=O)CC1 | 0.468 µM (active) | – |
| O=C(Nc1ccc(-n2nc(C(F)(F)F)cc2C(F)(F)F)cc1)c1ccncc1F | 10.3 µM (active) | – |
| C/C=C(\C)C(=O)O[C@H]1[C@@H](O[C@]2(COC(=O)CC(C)C)O[C@H](COC(=O)C(C)CC)[C@@H](OC(C)=O)[C@@H]2O)O[C@H](COC(C)=O)[C@@H](O)[C@@H]1O (stereo not given in full) | – | 94.5% [at 17.3 µM] |
| COC1CC(OC2CCC3(C)C(=CCC4C3CCC3(C)C(C(C)O)CCC43O)C2)OC(C)C1OC1OC(C)C(OC2OC(COC3OC(COC4OC(CO)C(O)C(O)C4O)C(O)C(O)C3O)C(O)C(O)C2O)C(OC)C1O (stereo not given) | – | 97.1% [at 9.25 µM] |
| COc1cc(C[C@H]2C(=O)OC[C@@H]2Cc2ccc(OC)c(OC)c2)ccc1O | 0.255 µM (active) | – |
| C=C1C(=O)O[C@@H]2CC(C)=C([C@@H](C)CCCO)[C@@H](OC(=O)C(C)C)[C@H]12 | 4.04 µM (active) | – |
